Measured values taken from PubChem BioAssay (NCI).
Compounds without any hit were thinned out: in the full panel of roughly 83,000, 20% have a hit.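 For each line, cells grew in 96-well plates with the test compound present at a single concentration for 48 hours.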 A number with no mark means an inactive call. Calls of active or inactive are those of the source. How the source made its calls: active means growth percent below 10; inactive means the rest.

Key:
Assay in all cases: NCI-60 one-dose screen, 48 h (100 = growth as untreated, 0 = no growth, -100 = all killed)
SR leukemia = conditions: 10 µM unless noted
RPMI-8226 leukemia = conditions: 10 µM
OVCAR-5 ovarian = conditions: 10 µM unless noted
OVCAR-4 ovarian = conditions: 10 µM unless noted
IGROV1 ovarian = conditions: 10 µM unless noted
OVCAR-3 ovarian = conditions: 10 µM unless noted
HS 578T breast = conditions: 10 µM unless noted
NCI/ADR-RES ovarian = conditions: 10 µM unless noted
BT-549 breast = conditions: 10 µM unless noted
MDA-MB-435 melanoma = conditions: 10 µM unless noted
SW-620 colon = conditions: 10 µM unless noted
MCF7 breast = conditions: 10 µM unless noted
HCT-116 colon = conditions: 10 µM unless noted
HCC-2998 colon = conditions: 10 µM unless noted
KM12 colon = conditions: 10 µM unless noted
SK-OV-3 ovarian = conditions: 10 µM
T-47D breast = conditions: 10 µM
OVCAR-8 ovarian = conditions: 10 µM unless noted

SMILES | growth (SR leukemia) | growth (RPMI-8226 leukemia) | growth (OVCAR-5 ovarian) | growth (OVCAR-4 ovarian) | growth (IGROV1 ovarian) | growth (OVCAR-3 ovarian) | growth (HS 578T breast) | growth (NCI/ADR-RES ovarian) | growth (BT-549 breast) | growth (MDA-MB-435 melanoma) | growth (SW-620 colon) | growth (MCF7 breast) | growth (HCT-116 colon) | growth (HCC-2998 colon) | growth (KM12 colon) | growth (SK-OV-3 ovarian) | growth (T-47D breast) | growth (OVCAR-8 ovarian)
N#Cc1c(-c2cccc(F)c2)cc(-c2ccc(Br)s2)[nH]c1=O | 40.7% | 73.9% | 102% | 92% | 67.3% | 39.5% | 69% | 44.7% | 65.7% | -25.8% (active) | 28.6% | 63.4% | 30.8% | 110% | 60.1% |  |  | 
COc1cc(CNCCCN2C(=O)c3ccc4c5c(ccc(c35)C2=O)C(=O)N(CCCNCc2cc(OC)c(OC)c(OC)c2)C4=O)cc(OC)c1OC | -3.1% (active) | -18.5% (active) | -67.7% (active) | -97% (active) | -51.2% (active) | -27.7% (active) | -34.1% (active) | 71.1% |  |  | -69.8% (active) | -58.1% (active) | -61.8% (active) | -92.4% (active) | -86.9% (active) | -59.6% (active) | -56.9% (active) | 
C=C(C)CCCC(C)CC#N (configuration not stated) | 90.8% | 102% | 103% | 105% | 107% | 99.8% | 110% | 107% | 95.9% | 104% | 115% | 99.3% | 97.5% | 104% | 95% | 103% | 92.7% | 
COc1ccc(-c2nc(Nc3ccc(F)cc3)nc(Nc3ccc4c(c3)nc(C)n4Cc3ccccc3)n2)cc1 | -20.4% (active) | -17.7% (active) | 88.1% | 42.6% | 36.4% | 50.5% | 54.5% | 26.6% | 70.7% | 34.1% | 45.7% | 22.6% | 23.4% | 45.5% | 26% | 76.8% | 11.5% | 
COc1cccc(OC)c1OC(=O)c1ccccc1 | 91.7% | 96.1% | 107% | 97.4% | 116% | 123% | 96.6% | 105% |  | 97.5% | 102% | 101% | 103% | 94.3% | 109% | 106% | 104% | 
CCCCCCCCCCCCCCCC[N+]1(C)CCOCC1 | -29.4% (active) | -33.9% (active) | 13.8% | 20.7% | -43.1% (active) | -5.72% (active) | 16% | 94.9% | 15.1% | 26.9% | 6.63% (active) | 61.6% | 18.2% | 13.9% | -94.4% (active) |  |  | 
CC(C)OC1=C(Cl)C(=O)c2ccccc2C1=O | 9.89% (active) | 24.5% | 101% | 71.9% | 99.1% | 78% | 81.5% | 87.2% | 59.7% | 97.3% | 56.6% | 73.2% | 39.4% |  | 41.2% | 103% | -24.6% (active) | 
O=c1nc(NO)[nH]c(=O)n1Cc1ccc(F)cc1 | 103% | 105% | 104% | 91.5% | 97.3% | 112% | 112% | 107% | 102% | 103% | 101% | 94.3% | 102% | 114% | 109% | 105% | 97% | 
C=CC[P+](c1ccccc1)(c1ccccc1)c1ccccc1 | 35.7% | 6.29% (active) | 77% | 46% | 73.2% | 32% | 79.4% | 112% | 47.5% | 32.3% | 79.7% | 27.2% | 36.7% | 51.7% | 31.3% | 70.8% | 16.5% | 
O=c1onc(-c2ccccc2)c2ccccc12 | 101% | 98.4% | 116% | 106% | 113% | 113% |  |  | 118% | 105% | 103% | 102% | 113% | 98.9% | 110% |  | 97.8% | 
CCOc1ccc(/C=N\N2CCCCCC2)cc1OCC | 89.6% | 83.4% | 95% |  |  | 104% | 120% |  | 96.2% | 53.2% | 114% | 96% | 99.5% |  | 103% | 91.6% | 99.1% | 
CC1SC(c2ccc(Cl)cc2)N(CCc2cccs2)C1=O (configuration not stated) | -1.75% (active) | -10.3% (active) | 8.29% (active) | 8.71% (active) | 4.04% (active) | -30.3% (active) | -16% (active) | -11% (active) | -39.3% (active) |  | 12.4% | 2.74% (active) | -5.82% (active) | -1.78% (active) | -12% (active) | 5.5% (active) | 9.51% (active) | 
COC(=O)c1c2c(c(C)[n+]([O-])c1C)C(=O)C=C(NCc1cccc(Cl)c1)C2=O | 1.95% (active) | -31.9% (active) | -87.2% (active) |  | -53.9% (active) | -35.7% (active) | -23.2% (active) | -12.7% (active) | -82.3% (active) | -92.1% (active) | -31.4% (active) | -61.3% (active) | -13.7% (active) | -38.3% (active) | 0.497% (active) |  | -37.6% (active) | 
O=C(C[Si](CC(=O)c1cccc(C(F)(F)F)c1)CC(=O)c1cccc(C(F)(F)F)c1)c1cccc(C(F)(F)F)c1 | 5.27% (active) | 4.44% (active) | 91.4% | 88.3% | 48.3% | 37.8% |  | 78.4% | 87.2% | 26% | 35% | 86.3% | 23.5% | 83.6% |  | 98.3% | 98.7% | 
Cc1cc(=O)[nH]n1-c1cc(Cl)ccc1N | 96.6% | 106% | 111% | 105% | 109% | 124% | 123% | 90.6% | 87.1% | 111% | 113% | 101% | 95.6% |  | 119% |  | 105% | 
O=C1/C(=C/c2ccccc2F)CNC/C1=C\c1ccccc1F | -2.72% (active) | -27.8% (active) | -41.3% (active) | 6.6% (active) | -6.61% (active) | -68.6% (active) | 24.5% | 10.9% |  |  | -49.8% (active) | -47% (active) | -81.8% (active) | -89.2% (active) | -80.1% (active) | -45.1% (active) | 9.26% (active) | 
FC(F)(F)c1ccc2c(c1)n1cnnc1c1nncn21 | 84.1% | 95.2% | 110% | 111% | 119% | 117% |  | 113% | 103% | 112% | 108% | 98.2% | 105% | 108% | 110% |  | 102% | 
CCC(C)Oc1cc(/C=N/NC(=O)c2cnn3c2NC(c2ccccc2)C3)ccc1OC (configuration not stated) | 25.8% | 45.7% | 61.3% | 48.3% | 48.1% | 2.52% (active) | -15.1% (active) | 18.6% | 40.7% | 0.38% (active) | 27.3% | 18.5% | 22% | 72.3% | 20.2% |  |  | 
O=C(O)CCN1CCN(c2cccc(Cl)c2)CC1 | 88% |  | 98.9% | 92% | 105% | 122% | 105% | 112% | 104% | 93.1% | 107% | 86.1% | 102% | 114% | 114% | 104% | 98.3% | 99.1%
Cc1c(NCC(=O)Nc2nc3ccccc3[nH]2)c(=O)n(-c2ccccc2)n1C | 92.4% | 96.7% | 92.5% | 88.3% | 102% | 109% | 101% | 101% | 110% | 103% | 103% | 89.4% | 101% | 114% | 112% | 106% | 97.8% | 
